Screens from PubChem BioAssay.
Cav32 inh – blocks human Cav3.2 T-type calcium channel | Cav3.2-expressing cells, Fluo-4 calcium fluorescence FDSS; hits give low values | B-score at 10 µM | actives 4% (n = 100,000) | AID 449739;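 active = single-dose well whose peak fluorescence ratio is a statistical outlier from its plate by either plate-standardised score or position-corrected B-score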
Target sequence (O95180 whole entry, looked up): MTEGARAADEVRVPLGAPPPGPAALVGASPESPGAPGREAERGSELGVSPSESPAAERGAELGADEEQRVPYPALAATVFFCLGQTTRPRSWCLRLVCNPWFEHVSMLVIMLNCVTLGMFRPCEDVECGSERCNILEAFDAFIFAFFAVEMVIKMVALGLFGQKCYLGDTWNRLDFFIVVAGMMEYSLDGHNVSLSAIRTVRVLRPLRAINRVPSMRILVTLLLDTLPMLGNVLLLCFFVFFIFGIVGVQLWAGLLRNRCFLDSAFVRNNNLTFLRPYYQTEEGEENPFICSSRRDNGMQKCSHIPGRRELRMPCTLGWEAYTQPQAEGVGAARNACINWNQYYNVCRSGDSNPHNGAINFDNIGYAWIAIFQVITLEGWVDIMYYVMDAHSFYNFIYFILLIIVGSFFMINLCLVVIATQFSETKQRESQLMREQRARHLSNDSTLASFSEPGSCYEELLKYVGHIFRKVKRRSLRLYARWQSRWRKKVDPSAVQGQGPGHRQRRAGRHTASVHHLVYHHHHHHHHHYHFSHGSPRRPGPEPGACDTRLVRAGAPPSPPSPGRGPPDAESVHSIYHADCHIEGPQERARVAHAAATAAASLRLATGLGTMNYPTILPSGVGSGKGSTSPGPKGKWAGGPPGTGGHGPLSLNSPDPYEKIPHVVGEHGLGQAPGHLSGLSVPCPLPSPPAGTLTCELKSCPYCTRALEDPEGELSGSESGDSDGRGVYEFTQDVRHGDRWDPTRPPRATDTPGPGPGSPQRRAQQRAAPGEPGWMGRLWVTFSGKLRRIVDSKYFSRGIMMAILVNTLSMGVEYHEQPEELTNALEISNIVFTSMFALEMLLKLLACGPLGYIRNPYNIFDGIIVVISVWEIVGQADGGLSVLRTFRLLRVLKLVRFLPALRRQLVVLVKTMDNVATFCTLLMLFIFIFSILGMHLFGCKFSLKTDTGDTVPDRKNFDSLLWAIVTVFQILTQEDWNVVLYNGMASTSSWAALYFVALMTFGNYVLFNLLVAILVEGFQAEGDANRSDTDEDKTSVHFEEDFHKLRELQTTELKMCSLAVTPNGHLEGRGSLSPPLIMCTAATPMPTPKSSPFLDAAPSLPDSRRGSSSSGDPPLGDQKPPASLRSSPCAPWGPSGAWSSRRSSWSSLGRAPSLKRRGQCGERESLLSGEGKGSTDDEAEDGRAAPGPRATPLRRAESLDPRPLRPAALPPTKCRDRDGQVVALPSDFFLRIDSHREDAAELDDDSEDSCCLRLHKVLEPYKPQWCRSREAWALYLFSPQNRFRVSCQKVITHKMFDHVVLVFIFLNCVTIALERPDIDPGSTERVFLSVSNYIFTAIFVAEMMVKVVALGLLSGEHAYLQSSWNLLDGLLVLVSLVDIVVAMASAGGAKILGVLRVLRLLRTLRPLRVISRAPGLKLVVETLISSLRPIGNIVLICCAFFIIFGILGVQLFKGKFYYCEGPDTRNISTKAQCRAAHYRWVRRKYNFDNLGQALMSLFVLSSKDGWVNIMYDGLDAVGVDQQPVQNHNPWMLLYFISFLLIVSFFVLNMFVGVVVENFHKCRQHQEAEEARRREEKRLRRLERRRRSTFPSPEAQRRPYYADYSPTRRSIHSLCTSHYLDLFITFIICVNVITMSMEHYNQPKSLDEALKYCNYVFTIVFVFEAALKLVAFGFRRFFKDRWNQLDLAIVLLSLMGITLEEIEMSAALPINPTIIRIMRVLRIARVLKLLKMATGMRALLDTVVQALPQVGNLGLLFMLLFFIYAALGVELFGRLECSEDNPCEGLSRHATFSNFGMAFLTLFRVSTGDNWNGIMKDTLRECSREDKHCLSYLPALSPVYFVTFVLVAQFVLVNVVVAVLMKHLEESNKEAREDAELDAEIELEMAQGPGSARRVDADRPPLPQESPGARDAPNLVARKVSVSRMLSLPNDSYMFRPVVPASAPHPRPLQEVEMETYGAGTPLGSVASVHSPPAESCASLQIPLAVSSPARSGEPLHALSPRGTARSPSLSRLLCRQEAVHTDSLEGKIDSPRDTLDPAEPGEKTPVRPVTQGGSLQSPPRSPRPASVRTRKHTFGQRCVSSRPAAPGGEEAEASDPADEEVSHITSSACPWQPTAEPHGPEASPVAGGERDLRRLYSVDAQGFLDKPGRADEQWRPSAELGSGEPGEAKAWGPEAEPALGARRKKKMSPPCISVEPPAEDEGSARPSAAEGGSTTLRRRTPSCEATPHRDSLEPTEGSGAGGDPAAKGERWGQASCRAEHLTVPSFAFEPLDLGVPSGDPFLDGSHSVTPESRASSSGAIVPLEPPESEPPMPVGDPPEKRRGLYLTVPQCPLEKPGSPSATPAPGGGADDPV
CYP2C9 activ – CYP2C9 (human) activation; actives 1.4% (n = 96,000); recombinant CYP2C9, luciferin-H conversion, luminescence; hits give high values; factor 1 = untreated enzyme, 0 = blocked; activation factor at 5 µM;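 active = activation factor of 2 or more for CYP2C9 at a 5 µM dose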;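 note: 0 = sulfaphenazole-blocked wells and 1 = vehicle-only wells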
CYP2C9 inhib – blocks human cytochrome P450 2C9. inhibition, % at 5 µM. AID 777. actives 20% (n = 96,000). CYP2C9 Supersomes, luciferin-H conversion, luminescence. P11712;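 active = blocking of liver enzyme CYP2C9 beyond about 50% at 5 µM, limit read from the data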
CYP2C19 inh – blocks human cytochrome P450 2C19. inhibition, % at 5 µM. actives 21% (n = 96,000). CYP2C19 Supersomes, luciferin-H EGE luminescence, 30 min. P33261;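 active = CYP2C19 inhibition above a set limit at 5 µM in the primary screen, cut at about 50% in these data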;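 note: plate controls were negative control wells for no effect and 2.5 mM tranylcypromine positive control for full effect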
CYP2C19 activ – increases human CYP2C19 enzyme activity | P33261 | recombinant CYP2C19, luciferin-H EGE luminescence; hits give high values; 0 = fully inhibited enzyme, 1 = untreated enzyme | activation factor at 5 µM | 96,000 tested, under 10 active | AID 1025;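 active = activation factor of at least 2 at 5 µM in the primary screen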;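 note: 0 = wells with 2.5 mM tranylcypromine and 1 = vehicle-only wells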
The depositor's hits bear a star; / = no result given. Sampled rows, rich in hits. Any-hit rate of the full collection: about 27%.

SMILES	Cav32 inh	CYP2C9 activ	CYP2C9 inhib	CYP2C19 inh	CYP2C19 activ
CCOc1ccc(-c2nc(CSc3nncs3)cs2)cc1OC	0.03	0.9	7	53*	0.5
Cc1cccc(C(=O)N2CCN(c3ccc(C(F)(F)F)cn3)CC2)c1C	-4.7*	0.6	39	74*	0.3
CCCCn1nnnc1SCC(=O)c1cc(Cl)ccc1OC	-3.5	2*	-104	74*	0.3
NCCCCCNC(=O)/C=N\O	-0.039	1	-2	-6	1.1
O=C(O)c1ccccc1S(=O)(=O)c1ccccc1CO	-0.0062	0.9	12	2	1
NS(=O)(=O)c1ccc(CCNC(=O)CCC2COc3ccccc3O2)cc1 (stereo not given)	-0.03	/	/	/	/
Clc1ccc(Sc2oc(/C=N/n3cnnc3)cc2Br)cc1	-0.038	0.9	5	91*	0.1
CCN(CC)C(=O)CSc1nc(O)c(Cc2ccccc2)c(=O)n1-c1ccccc1	-0.26	1	-4	-2	1
Cc1[nH]c(=O)[nH]c(=O)c1S(=O)(=O)N1CCCC(C(=O)NCc2ccco2)C1 (stereo not given)	0.54	0	97*	74*	0.3
CCSc1nnc(NC(=O)NC(CC)(C(F)(F)F)C(F)(F)F)s1	-3	0.8	22	9	0.9
CCCCNC(=O)CSc1nc2cc(OC)c(OC)cc2c(=O)n1Cc1ccc(OC)cc1	0.042	0.3	68*	34	0.7
CCOc1ccc2nc(NC(=O)CCC(=O)c3cccs3)sc2c1	-0.0019	1	2	3	1
Cc1cc(C(=O)O)sc1C	-0.044	/	/	/	/
Cc1cccc(-c2c3c(=O)n(C)c(=O)n(C)c3cn2C(C)C)c1	0.71	0.4	57*	22	0.8
Cc1ccc(S(=O)(=O)Nc2ccccc2F)cc1C(=O)NCCCN1CCCC1=O	1.2	1	4	-7	1.1
CCc1cccc(C)c1NC(=S)NCCc1c(C)[nH]c2ccc(C)cc12	-3.4*	/	/	/	/
O=C(CCC(=O)OCC(=O)c1ccc(Br)cc1)Nc1ccc(Br)c2cccnc12	-1.8	3*	-199	31	0.7
O=C(NCc1cccnc1)c1sc2cc(Cl)ccc2c1Cl	-0.0027	0.5	46	79*	0.2
CC(C)(C)C(=O)Nc1cccc(C(=O)c2cccc(NC(=O)C(C)(C)C)c2)c1	0.092	0.8	22	55*	0.5
COc1ccc(S(=O)(=O)Cc2ccc(C(=O)N3CCN(c4cccc(C)c4)C(C)C3)o2)cc1 (stereo not given)	-2	0.1	90*	58*	0.4
O=S(=O)(NCc1ccccc1)c1ccc2c(c1)OCCO2	0.32	1	-3	38	0.6
CCOc1ccc(NC(=O)CSC(N)=O)cc1	-4.7*	0.7	30	17	0.8
CCc1ccc(CN2CCN(S(=O)(=O)Cc3ccccc3)CC2)cc1	-0.83	1	1	18	0.8
OC(CNCc1ccc(F)cc1)(c1ccc(F)cc1)c1ccc(F)cc1	-4.2*	0.8	23	26	0.7
Cn1c(C(=O)N2CCCC(C(=O)NCCc3ccccc3)C2)cc2sccc21 (stereo not given)	0.14	1	1	41	0.6
SMILES	Cav32 inh	CYP2C9 activ	CYP2C9 inhib	CYP2C19 inh	CYP2C19 activ
Cc1cc(C(F)(F)F)nc(NCc2ccc(F)cc2)n1	-5.4*	0.8	17	18	0.8
CCOC(=O)CN1C(=O)NC(C)(c2ccc(OC(F)F)cc2)C1=O (stereo not given)	-0.84	0.6	35	64*	0.4
Cc1cc(=O)oc(C)c1C(=O)OCC(=O)c1ccccc1	0.83	0.9	12	39	0.6
Cc1cc(C)c(NC(=O)C(C)c2cccc(C(=O)c3ccccc3)c2)c(C)c1 (stereo not given)	-5.5*	0.3	73*	72*	0.3
c1cc(-c2noc(CC3CCCCC3)n2)ccn1	0.17	0.2	77*	99*	0
CCOc1ccccc1NC(=O)CSc1nnc(CNC(=O)c2ccco2)o1	-0.15	0.8	24	18	0.8
C[C@H](N)c1nnc(SCC(=O)N(C)C)o1	-0.21	0.9	12	4	1
CCN(C(=O)c1sc(N)c(C#N)c1C)C1CCCCC1	0.12	1.1	-5	59*	0.4
O=C1c2ccccc2C(Nc2ccc(Cl)cn2)N1Cc1ccccc1 (stereo not given)	-5.1	0.3	70*	81*	0.2
Cn1c(=O)c2[nH]c(-c3ccc(S(=O)(=O)O)cc3)nc2n(C)c1=O	0.32	/	/	/	/
CC1CCCCC1NC(=O)COC(=O)c1ccc(S(=O)(=O)N2CCOCC2)cc1 (stereo not given)	0.37	1	4	-1	1
O=C(NC1CCCCC1)/C(=N\O)c1ccccn1	0.0032	1	-2	4	1
CCc1nnc(NC(=O)c2ccc(S(=O)(=O)N(CCOC)CCOC)cc2)s1	0.91	2*	-102	1	1
O=C(CN1C(=O)CSC1=O)Nc1ccc(C(=O)O)cc1	0.024	1.1	-6	25	0.8
COc1cc2cc(CN(Cc3ccc4c(c3)OCO4)C(=O)c3ccco3)c(=O)[nH]c2cc1OC	-0.71	/	/	/	/
COC(=O)c1ccc(COC(=O)c2ccc(S(=O)(=O)N3CCC(C)CC3)cc2)o1	-0.54	0.3	69*	27	0.7
O=C(C(NS(=O)(=O)c1cccs1)c1ccccc1)N1CCN(c2ccccc2)CC1 (stereo not given)	-0.073	0.7	28	54*	0.5
O=C(NCCc1c[nH]c2ccccc12)C1CCC(Cn2c(=S)[nH]c3ccccc3c2=O)CC1 (stereo not given)	-5	0	98*	100*	0
C=CCn1c(SCC(=O)NC(=O)NC2CCCC2)nnc1C1CCCCC1	0.64	/	/	/	/
CCCCNC(=O)C(C#N)c1nc2ccccc2nc1N1CCCC1 (stereo not given)	/	1	4	8	0.9
O=C1c2ccccc2NC(c2ccco2)N1O (stereo not given)	-0.91	0.9	8	3	1
COc1ccc(NC(=O)CN(c2ccc(C)cc2)S(C)(=O)=O)c(OC)c1	1	0	98*	78*	0.2
Cc1cc(=O)n2nc(N3CCCC3C(=O)NCCCN3CCCCC3)sc2n1 (stereo not given)	-0.18	1.2	-19	-18	1.2
O=C(NCc1ccco1)c1sc2cc(Cl)ccc2c1Cl	-0.24	/	/	/	/
COc1cc(OC)c(C(=O)Nc2ncn[nH]2)cc1OC	-0.058	/	/	/	/
